Myeloid diff MLP – compounds promoting myeloid differentiation; calls only at 10 µM; hit rate 1% among 360,000; ER-HoxA9 myeloid progenitors, lysozyme-GFP differentiation, flow cytometry;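 active = normalized GFP-positive differentiation at or above the plate's own cutoff, the solvent-only control mean plus 3 SD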;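 note: cells exposed to compound for four days before flow analysis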
NPR1 activator – GC-A (human) enzyme activation. HEK293 GC-A cells, cGMP TR-FRET, EC30 ANP; 0% at EC30 ANP, 100% saturating ANP. activation, % at 10 µM. hit rate 0.14% among 370,000. AID 1671463; in the data active = activation above about 40%
NPR2 activator – GC-B (human) receptor activation; hit rate 0.11% among 370,000; P20594; activation, % at 10 µM; HEK293-GC-B cells, CNP EC30, cGMP TR-FRET; 0% at EC30 CNP, 100% saturating CNP;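 active = activation at 10 µM reaching about 35% in either raw or pattern-adjusted values, limit read from the data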
Target sequence (P20594 whole entry, looked up): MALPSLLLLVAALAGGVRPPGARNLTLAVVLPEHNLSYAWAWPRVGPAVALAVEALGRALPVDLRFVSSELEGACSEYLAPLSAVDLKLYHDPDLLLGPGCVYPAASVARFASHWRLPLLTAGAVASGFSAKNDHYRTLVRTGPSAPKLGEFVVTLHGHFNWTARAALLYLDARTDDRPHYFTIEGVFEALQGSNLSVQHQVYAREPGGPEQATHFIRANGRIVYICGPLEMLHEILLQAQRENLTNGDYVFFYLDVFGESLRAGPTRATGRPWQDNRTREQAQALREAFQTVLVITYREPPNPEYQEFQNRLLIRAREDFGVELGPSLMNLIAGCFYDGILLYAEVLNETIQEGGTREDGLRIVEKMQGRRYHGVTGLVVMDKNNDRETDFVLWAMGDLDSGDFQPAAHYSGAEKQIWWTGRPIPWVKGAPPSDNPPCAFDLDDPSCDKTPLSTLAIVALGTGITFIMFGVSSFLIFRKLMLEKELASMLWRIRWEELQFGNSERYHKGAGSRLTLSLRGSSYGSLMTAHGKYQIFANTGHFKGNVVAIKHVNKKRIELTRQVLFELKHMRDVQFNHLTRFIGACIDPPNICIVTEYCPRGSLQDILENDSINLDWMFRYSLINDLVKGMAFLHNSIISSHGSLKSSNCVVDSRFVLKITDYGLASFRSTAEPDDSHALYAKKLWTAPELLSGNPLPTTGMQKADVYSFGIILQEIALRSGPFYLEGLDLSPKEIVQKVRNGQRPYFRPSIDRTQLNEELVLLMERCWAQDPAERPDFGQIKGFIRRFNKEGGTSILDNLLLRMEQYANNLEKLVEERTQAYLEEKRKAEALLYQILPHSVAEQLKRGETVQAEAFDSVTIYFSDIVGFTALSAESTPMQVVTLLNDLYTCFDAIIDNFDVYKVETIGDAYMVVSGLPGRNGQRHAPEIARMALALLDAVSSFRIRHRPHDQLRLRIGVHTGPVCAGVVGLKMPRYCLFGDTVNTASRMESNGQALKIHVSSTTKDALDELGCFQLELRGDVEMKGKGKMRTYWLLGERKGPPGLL
Granule exo inh – lytic granule exocytosis inhibition. TALL-104 LAMP-1 surface exposure, flow cytometry; cells stimulated with thapsigargin and PMA. inhibition, % at 10 µM. hit rate 0.66% among 360,000;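 active = inhibition above about 55%, limit read from the data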
Myeloid diff – promotes myeloid progenitor differentiation. shares compounds with Myeloid diff MLP. ER-HoxA9 myeloid progenitors, GFP/Mac1 double-positive flow. calls only. hit rate 2% among 2,300. AID 651706;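 active = share of green or green-and-red cells above 9 and 9% in run 1 or 4 and 3% in run 2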
GFP autofluor – counter-screen for myeloid differentiation promoters: compound fluorescence. shares compounds with Myeloid diff MLP. fluorescence response, % (test concentration not listed). ER-HoxA9 myeloid progenitors, no estrogen, GFP autofluorescence flow cytometry; vehicle wells 0%, positive control 100%. hit rate 7.4% among 2,300;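 active = over 5% cells positive for green fluorescent reporter, or over 2% positive for both it and APC stain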;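 note: range taken on the double positive population between DMSO and positive control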
Numbers without * were called inactive; i = inactive; · = no result shown; + = active, no number. Sampled rows, rich in hits. Any-hit rate of the full collection: about 1.8%.

SMILES | Myeloid diff MLP | NPR1 activator | NPR2 activator | Granule exo inh | Myeloid diff | GFP autofluor
O=C1COc2ccc(C(=O)/C=C/c3ccccc3)cc2N1 | i | 2 | -6 | -3 | i | 0
O=C(c1cscn1)N1CCC(Oc2cccnc2)CC1 | · | 4 | -4 | · | · | ·
CCOc1cc(CNc2ccc(Br)cc2)cc(Br)c1OCC(=O)NC(C)(C)C | · | · | · | 6 | i | 0
Cn1c(=O)c2cc(S(=O)(=O)NC(Cc3ccccc3)C(=O)NCc3ccco3)ccc2n(C)c1=O (stereo not given) | i | 1 | 5 | 3 | i | 0
Cc1cc2nc(/C(C#N)=C\c3ccc(-c4ccccc4C(=O)O)o3)[nH]c2cc1C | i | -5 | 2 | 2 | i | 3
OC(CNCCCN1CCCCC1)COc1ccccc1 (stereo not given) | + | 1 | 7 | 4 | i | 0
COc1ccc(CN(C)C(=O)c2ccc(OCC(=O)Nc3cccc(C(F)(F)F)c3)c(OC)c2)cc1 | i | 3 | 0 | -4 | · | ·
COc1ccc(C(=O)N[C@H](C(=O)Nc2cccc(S(=O)(=O)N3CCOCC3)c2)C(C)C)cc1 | + | -3 | 3 | -1 | i | 0
Clc1cccc(Nc2nc(N3CCOCC3)nc(N3CCOCC3)n2)c1 | i | 1 | 2 | -9 | i | 0
CCOc1cc(/C=C2\C(=O)N(CCC#N)N=C2C)ccc1OCC(N)=O | i | 7 | -3 | -1 | · | ·
CC(C)CNC(=O)CC1Oc2ccccc2NC1=O (stereo not given) | · | 1 | 10 | · | · | ·
COc1cccc(CNC(=O)C(CCSC)NS(=O)(=O)c2ccc3c(c2)oc(=O)n3C)c1 (stereo not given) | i | 0 | 0 | 2 | i | 5.8*
C[n+]1c2n(c3ccccc31)N=C(c1cc(C(C)(C)C)c(O)c(C(C)(C)C)c1)CS2 | + | -9 | -3 | 58* | i | 0
Cc1[nH]n(-c2ccccc2)c(=O)c1C(=O)c1cccc(F)c1 | i | 5 | -2 | -3 | i | 0
COc1ccc(/C=C2\C(=O)N(Cc3ccc(F)cc3)CC(=O)N2Cc2ccccc2)cc1 | i | -12 | -14 | -3 | · | ·
COc1ccc(C#CCN(C)/C(N)=N/C(=O)OCc2ccccc2)cc1 | · | -1 | 7 | · | · | ·
CC(C)(C)[C@@H]1C=C(C(=O)O)[C@H](c2ccc(Cl)cc2)N1S(=O)(=O)c1ccccc1 | + | 2 | 0 | 0 | i | 3
COC(=O)C[C@H]1CC[C@H]2[C@H](COc3ccc(NC(=O)Nc4ccccc4F)cc3C(=O)N2C)O1 | · | 2 | 4 | · | · | ·
CSc1nc(C)cc(C)c1C#N | + | 4 | -5 | 1 | i | 0
Cc1ccc(-c2nnc(SCC(=O)Nc3ccc(Oc4ccccc4)cc3)n2-c2ccc(Cl)cc2)cc1 | · | 1 | 7 | · | · | ·
COc1ccccc1N1C(N)=NC(N)=NC12CCCCC2 | i | 3 | 2 | 1 | · | ·
COC(=O)[C@]12CCCCC=C1N(Cc1ccco1)C(=O)[C@H](CC(=O)NCCC(C)C)C2 | i | -1 | -3 | -3 | · | ·
CC1(C)Cc2c(sc3nc4n(c(=N)c23)CCC4)CO1 | i | 12 | 6 | 2 | i | 0
CCCCCCCC(=O)NNC(=O)c1ccc(F)cc1 | i | -2 | 5 | 0 | i | 1
C[n+]1c(/C=C/c2ccc3c(c2)OCO3)ccc2ccccc21 | i | 1 | 4 | -1 | + | 0
SMILES | Myeloid diff MLP | NPR1 activator | NPR2 activator | Granule exo inh | Myeloid diff | GFP autofluor
Cc1nnc(SCCn2c(N3CCN(Cc4ccccc4)CC3)nc3c2c(=O)[nH]c(=O)n3C)s1 | i | -8 | -6 | 0 | · | ·
CCN(C(=O)CN(C1=NC2CS(=O)(=O)CC2S1)c1ccc(OC)cc1)c1cccc(C)c1 (stereo not given) | i | -3 | -4 | 1 | · | ·
CCC1(c2ccccc2)NC(=O)N(CC(=O)Nc2cccc(C#N)c2)C1=O (stereo not given) | + | -3 | 1 | -2 | i | 0
O=[N+]([O-])c1ccccc1N/N=C/c1c[nH]c2ccccc12 | i | -15 | -19 | -2 | · | ·
CSc1ncnc2c1ncn2CCCNCCCN1CCCC1=O | + | 5 | 4 | -2 | i | 1
CCN1CCN(c2ccc(S(=O)(=O)N3CCCCC3)cc2NC(=O)c2ccc([N+](=O)[O-])o2)CC1 | i | 4 | 1 | -2 | i | 0
Cc1oc(-c2ccc(Cl)cc2)nc1CN1CCCC(C(=O)N2CCOCC2)C1 (stereo not given) | i | 1 | -3 | 0 | · | ·
Cc1cn([C@H]2C[C@H](O)[C@@H](CNCc3cc(Br)ccc3OCc3ccccc3)O2)c(=O)[nH]c1=O | i | -20 | -16 | -4 | · | ·
COc1ccc(C(=O)C[n+]2cccc3cc(OC)ccc32)cc1 | · | 1 | -1 | 6 | · | ·
CCCCn1c(-c2ccoc2C)n[nH]c1=S | + | -1 | -5 | 1 | i | 0
COc1ccc(C(C)=O)cc1Cn1c(C)c(C(=O)NCc2cccc(C)c2)sc1=O | i | -1 | -3 | 4 | · | ·
O=C(c1ccco1)N1CC2(CC(c3ccc(Cl)cc3)=NO2)CN1Cc1ccc(Br)cc1 (stereo not given) | i | 0 | 0 | 0 | i | 0
CC(C)CNS(=O)(=O)/C=C/c1ccc(F)cc1CNC(=O)OC(C)(C)C | · | 1 | -5 | · | · | ·
CC(C)(CNc1ccc(S(=O)(=O)C(F)(F)F)cc1[N+](=O)[O-])N1CCOCC1 | i | 7 | 2 | -5 | · | ·
CN1CCN(C(=O)c2cccc(-c3cnc4cnc(-c5ccccc5Oc5ccccc5)cn34)c2)CC1 | i | -22 | -9 | 7 | · | ·
Cc1ccc2[nH]c3c(c2c1)CN(C(=O)CN1CCSCC1)CC3 | · | -8 | 1 | · | · | ·
CCc1ccc(N2C(=O)CN(Cc3ccc(OC)c(OC)c3)C2=S)cc1 | + | 4 | 3 | 4 | i | 2
CCN(CC(=O)Nc1ccc(C#N)cc1)CC(=O)Nc1ccc2c(c1)OCCO2 | i | -8 | -3 | -3 | · | ·
C[C@H]1COC[C@@H](C/C=C/c2ccccc2)N1c1ccccc1 | i | 3 | 2 | 8 | · | ·
CCOc1ccc2nc(N3CCC(C(=O)N4CCN(C5CCCCC5)CC4)CC3)sc2c1 | i | 6 | 1 | 12 | i | 0
Cc1cc(C)cc(OCCCN2CCC(C(O)(c3ccccc3)c3ccccc3)CC2)c1 | · | -6 | -4 | · | · | ·
CC(C)N1CCCCC(NC(=O)c2c(F)cccc2F)C1=O (stereo not given) | · | 6 | 1 | · | · | ·
CCCCCCCCCCOC(=O)Cn1c(COc2ccc(Cl)cc2)[n+](C)c2ccccc21 | i | -15 | -6 | 35 | · | ·
COc1cccc(OCc2cc(C(=O)N(C)C3CCOCC3)no2)c1 | + | 6 | -3 | 0 | · | ·
Cc1c(N=C2NN=C(c3c[nH]c4ccccc34)CS2)c(=O)n(-c2ccccc2)n1C | + | -1 | -3 | 17 | i | 5
